Measurements from PubChem BioAssay AID1159580 (chemical genetic matrix, 2015).
The whole screen tested about 5,500 compounds, of which about 2,000 (36%) were called active. Roughly 18% stayed inconclusive and do not appear here. Cut-off read from the data, not from the text of the source: active = normalized growth mostly below about 0.91 (no sharp cut-off); inconclusive = no clear call, values can overlap the other calls; inactive = mostly above about 0.92. Some of the results follow.

Experiment: chemical genetic growth profiling, strain panel (AID 1159580);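 note: tested at 20 µM; growth read once vehicle control cultures reached saturation at 30 °C; 1 = growth at the plate median or of vehicle wells; lower values mean less growth of the strain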
Conditions: growth OD

Measured: normalized growth

Cc1c(NC(=O)c2cccnc2)c(=O)n(-c2ccccc2)n1C
inactive: S. cerevisiae deletion strains, locus YJR066W, strain TOR1, hits give low values 0.958 | S. cerevisiae deletion strains, locus YJR075W, strain HOC1, hits give low values 0.99 | S. cerevisiae deletion strains, locus YKL009W, strain mrt4, hits give low values 0.958 | S. cerevisiae deletion strains, locus YKL068W, hits give low values 0.99 | S. cerevisiae deletion strains, locus YKL085W, strain MDH1 (second series), hits give low values 0.988 | S. cerevisiae deletion strains, locus YKL085W, strain MDH1, hits give low values 0.988 | S. cerevisiae deletion strains, locus YKL160W, strain elf1, hits give low values 1.02 | S. cerevisiae deletion strains, locus YKL190W, strain CNB1, hits give low values 0.989 | S. cerevisiae deletion strains, locus YKR001C, strain vps1, hits give low values 0.991 | S. cerevisiae deletion strains, locus YKR026C, strain gcn3, hits give low values 0.997 | S. cerevisiae deletion strains, locus YKR091W, strain srl3, hits give low values 1 | S. cerevisiae deletion strains, locus YLL001W, strain dnm1, hits give low values 0.986 | S. cerevisiae deletion strains, locus YLL026W, hits give low values 0.993 | S. cerevisiae deletion strains, locus YLL041C, strain sdh2, hits give low values 0.996 | S. cerevisiae deletion strains, locus YLR027C, strain aat2, hits give low values 1 | S. cerevisiae deletion strains, locus YLR039C, strain RIC1, hits give low values 0.974 | S. cerevisiae deletion strains, locus YLR058C, strain SHM2, hits give low values 0.982 | S. cerevisiae deletion strains, locus YLR102C, strain apc9, hits give low values 0.989 | S. cerevisiae deletion strains, locus YLR113W, strain HOG1, hits give low values 1.06 | S. cerevisiae deletion strains, locus YLR221C, strain rsa3, hits give low values 1.01 | S. cerevisiae deletion strains, locus YLR258W, strain gsy2, hits give low values 0.997 | S. cerevisiae deletion strains, locus YLR262C, strain YPT6 (second series), hits give low values 1.02 | S. cerevisiae deletion strains, locus YLR262C, strain YPT6, hits give low values 0.961 | S. cerevisiae deletion strains, locus YLR268W, strain sec22, hits give low values 0.982 | S. cerevisiae deletion strains, locus YLR320W, strain mms22, hits give low values 1 | S. cerevisiae deletion strains, locus YLR330W, strain CHS5, hits give low values 1 | S. cerevisiae deletion strains, locus YLR342W, strain FKS1 (second series), hits give low values 1.09 | S. cerevisiae deletion strains, locus YLR342W, strain FKS1, hits give low values 1 | S. cerevisiae deletion strains, locus YLR357W, strain rsc2, hits give low values 0.963 | S. cerevisiae deletion strains, locus YLR370C, strain arc18, hits give low values 1 | S. cerevisiae deletion strains, locus YLR371W, strain rom2, hits give low values 0.998 | S. cerevisiae deletion strains, locus YLR384C, strain iki3, hits give low values 0.999 | S. cerevisiae deletion strains, locus YLR418C, strain cdc73, hits give low values 1.01 | S. cerevisiae deletion strains, locus YML016C, strain PPZ1, hits give low values 0.994 | S. cerevisiae deletion strains, locus YML032C, strain rad52, hits give low values 0.971 | S. cerevisiae deletion strains, locus YML120C, strain ndi1, hits give low values 1.02 | S. cerevisiae deletion strains, locus YML124C, strain tub3, hits give low values 0.999 | S. cerevisiae deletion strains, locus YMR058W, strain fet3, hits give low values 1 | S. cerevisiae deletion strains, locus YMR078C, strain ctf18, hits give low values 0.984 | S. cerevisiae deletion strains, locus YMR125W, strain sto1, hits give low values 0.969 | S. cerevisiae deletion strains, locus YMR129W, hits give low values 0.997 | S. cerevisiae deletion strains, locus YMR205C, strain PFK2, hits give low values 0.959 | S. cerevisiae deletion strains, locus YMR223W, strain ubp8, hits give low values 1.02 | S. cerevisiae deletion strains, locus YMR231W, strain pep5, hits give low values 1 | S. cerevisiae deletion strains, locus YMR263W, strain SAP30, hits give low values 0.987 | S. cerevisiae deletion strains, locus YMR307W, strain GAS1, hits give low values 0.961 | S. cerevisiae deletion strains, locus YNL067W, strain RPL9B, hits give low values 0.971 | S. cerevisiae deletion strains, locus YNL071W, strain lat1, hits give low values 1.01 | S. cerevisiae deletion strains, locus YNL153C, strain GIM3, hits give low values 0.952 | S. cerevisiae deletion strains, locus YNL183C, strain NPR1, hits give low values 0.967 | S. cerevisiae deletion strains, locus YNL209W, strain ssb2, hits give low values 1.01 | S. cerevisiae deletion strains, locus YNL233W, strain BNI4, hits give low values 0.941 | S. cerevisiae deletion strains, locus YNL248C, strain rpa49, hits give low values 1.01 | S. cerevisiae deletion strains, locus YNL250W, strain rad50, hits give low values 0.975 | S. cerevisiae deletion strains, locus YNL271C, strain bni1, hits give low values 0.991 | S. cerevisiae deletion strains, locus YNL298W, strain CLA4, hits give low values 0.997 | S. cerevisiae deletion strains, locus YNL307C, strain MCK1, hits give low values 0.995 | S. cerevisiae deletion strains, locus YNL322C, strain KRE1 (second series), hits give low values 0.995 | S. cerevisiae deletion strains, locus YNL322C, strain KRE1, hits give low values 0.996 | S. cerevisiae deletion strains, locus YNR049C, strain mso1, hits give low values 0.997 | S. cerevisiae deletion strains, locus YNR052C, strain pop2, hits give low values 0.996 | S. cerevisiae deletion strains, locus YOL006C, strain TOP1, hits give low values 0.928 | S. cerevisiae deletion strains, locus YOL012C, strain htz1 0.85 | S. cerevisiae deletion strains, locus YOL147C, strain pex11, hits give low values 1 | S. cerevisiae deletion strains, locus YOR001W, strain rrp6, hits give low values 1.01 | S. cerevisiae deletion strains, locus YOR061W, strain CKA2, hits give low values 0.969 | S. cerevisiae deletion strains, locus YOR069W, strain VPS5, hits give low values 1 | S. cerevisiae deletion strains, locus YOR070C, strain gyp1, hits give low values 1 | S. cerevisiae deletion strains, locus YOR080W, strain dia2, hits give low values 0.99 | S. cerevisiae deletion strains, locus YOR083W, strain WHI5, hits give low values 1.02 | S. cerevisiae deletion strains, locus YOR106W, strain vam3, hits give low values 1.01 | S. cerevisiae deletion strains, locus YOR136W, strain idh2, hits give low values 0.983 | S. cerevisiae deletion strains, locus YOR144C, strain elg1, hits give low values 0.994 | S. cerevisiae deletion strains, locus YOR184W, strain ser1, hits give low values 0.985 | S. cerevisiae deletion strains, locus YOR231W, strain MKK1, hits give low values 1.05 | S. cerevisiae deletion strains, locus YOR265W, strain rbl2, hits give low values 0.993 | S. cerevisiae deletion strains, locus YOR270C, strain vph1, hits give low values 1 | S. cerevisiae deletion strains, locus YOR290C, strain snf2, hits give low values 0.98 | S. cerevisiae deletion strains, locus YOR316C, strain cot1, hits give low values 0.986 | S. cerevisiae deletion strains, locus YPL051W, strain arl3, hits give low values 1.01 | S. cerevisiae deletion strains, locus YPL078C, strain atp4, hits give low values 1.01 | S. cerevisiae deletion strains, locus YPL106C, strain sse1, hits give low values 0.992 | S. cerevisiae deletion strains, locus YPL240C, strain hsp82, hits give low values 0.995 | S. cerevisiae deletion strains, locus YPL256C, strain CLN2, hits give low values 1.03 | S. cerevisiae deletion strains, locus YPR119W, strain clb2, hits give low values 0.985 | S. cerevisiae deletion strains, locus YPR141C, strain kar3, hits give low values 0.99 | S. cerevisiae deletion strains, locus YPR163C, strain tif3, hits give low values 0.996 | S. cerevisiae deletion strains, locus YPR167C, strain met16, hits give low values 0.991 | S. cerevisiae deletion strains, strain wtn01, hits give low values 1.02 | S. cerevisiae strains, strain wild type, hits give low values 0.983
